# Legend:
# Test in all cases: DAPPL (digital affinity profiling via proximity ligation, sequencing); 10 mM Tris-HCl pH 7.5, 50 mM NaCl, 1 mM DTT, 4% glycerol, room temperature, 30 min; GST-TFs on glutathione beads, 16-mer random dsDNA library, 0.1% formaldehyde crosslink after washing; high values mean tight binding
# [1] = target: T1, FLI1 (Homo sapiens, UniProt Q01543 1-452); conditions: protein: recombinant; tags: N-terminal GST; dsDNA, one strand shown
# T1 sequence: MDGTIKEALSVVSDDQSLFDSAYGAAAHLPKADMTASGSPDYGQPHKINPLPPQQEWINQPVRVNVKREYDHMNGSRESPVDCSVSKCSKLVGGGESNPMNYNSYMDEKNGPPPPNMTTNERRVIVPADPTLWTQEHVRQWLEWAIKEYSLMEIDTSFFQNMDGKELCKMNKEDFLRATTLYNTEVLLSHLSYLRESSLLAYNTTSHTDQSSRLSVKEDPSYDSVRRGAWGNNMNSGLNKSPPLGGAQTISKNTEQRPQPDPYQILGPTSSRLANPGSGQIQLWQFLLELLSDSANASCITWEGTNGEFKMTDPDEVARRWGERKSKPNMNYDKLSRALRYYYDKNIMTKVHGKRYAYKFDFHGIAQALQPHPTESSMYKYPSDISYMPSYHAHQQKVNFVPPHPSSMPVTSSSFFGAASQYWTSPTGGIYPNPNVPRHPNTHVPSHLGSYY
# Outline: (§1)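 Binding signal is defined as a hexamer's read frequency for one factor over its frequency for the tag-only sample. To obtain reads, GST-fused human transcription factors were expressed in yeast, captured on glutathione beads, barcoded with DNA and pooled with that sample. Pools met 200 nmole of a 16-mer random double-stranded DNA library in Tris/NaCl/DTT/glycerol buffer for 30 min at room temperature before washing, 0.1% formaldehyde crosslinking, proximity ligation (BsaI/T4 ligase, 1 h, 37 °C), PCR and Illumina NextSeq500 sequencing.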
# [2] = target: T2, ELK1 (Homo sapiens, UniProt P19419 1-428); conditions: protein: recombinant; tags: N-terminal GST; dsDNA, one strand shown
# T2 sequence: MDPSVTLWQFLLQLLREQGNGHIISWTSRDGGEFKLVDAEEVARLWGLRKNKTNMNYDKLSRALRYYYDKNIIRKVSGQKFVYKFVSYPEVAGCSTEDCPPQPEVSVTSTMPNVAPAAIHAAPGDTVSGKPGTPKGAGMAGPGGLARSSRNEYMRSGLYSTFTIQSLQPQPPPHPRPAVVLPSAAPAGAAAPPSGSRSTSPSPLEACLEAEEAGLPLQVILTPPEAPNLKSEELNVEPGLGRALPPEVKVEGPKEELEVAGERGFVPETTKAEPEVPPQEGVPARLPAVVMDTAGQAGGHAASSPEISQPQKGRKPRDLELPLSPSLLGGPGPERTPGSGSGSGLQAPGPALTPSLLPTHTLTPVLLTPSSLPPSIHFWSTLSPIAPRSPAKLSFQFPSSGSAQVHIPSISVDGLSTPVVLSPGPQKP
# Outline: as §1
# [3] = target: T3, GABPA (Homo sapiens, UniProt Q06546 1-454); conditions: protein: recombinant; tags: N-terminal GST; dsDNA, one strand shown
# T3 sequence: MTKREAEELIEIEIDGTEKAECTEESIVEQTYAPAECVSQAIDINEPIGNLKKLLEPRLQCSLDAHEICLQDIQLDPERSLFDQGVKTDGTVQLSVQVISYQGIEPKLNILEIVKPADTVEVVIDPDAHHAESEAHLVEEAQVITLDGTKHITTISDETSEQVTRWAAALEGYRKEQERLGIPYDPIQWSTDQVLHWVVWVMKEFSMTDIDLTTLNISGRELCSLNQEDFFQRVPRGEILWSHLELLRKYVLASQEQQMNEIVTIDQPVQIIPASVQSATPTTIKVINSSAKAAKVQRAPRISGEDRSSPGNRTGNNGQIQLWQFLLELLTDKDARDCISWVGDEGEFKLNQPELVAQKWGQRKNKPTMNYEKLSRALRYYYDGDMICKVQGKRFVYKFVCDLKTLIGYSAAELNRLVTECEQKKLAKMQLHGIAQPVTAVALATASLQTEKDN
# Outline: as §1
# [4] = target: T4, ERG (Homo sapiens, UniProt P11308 1-479); conditions: protein: recombinant; tags: N-terminal GST; dsDNA, one strand shown
# T4 sequence: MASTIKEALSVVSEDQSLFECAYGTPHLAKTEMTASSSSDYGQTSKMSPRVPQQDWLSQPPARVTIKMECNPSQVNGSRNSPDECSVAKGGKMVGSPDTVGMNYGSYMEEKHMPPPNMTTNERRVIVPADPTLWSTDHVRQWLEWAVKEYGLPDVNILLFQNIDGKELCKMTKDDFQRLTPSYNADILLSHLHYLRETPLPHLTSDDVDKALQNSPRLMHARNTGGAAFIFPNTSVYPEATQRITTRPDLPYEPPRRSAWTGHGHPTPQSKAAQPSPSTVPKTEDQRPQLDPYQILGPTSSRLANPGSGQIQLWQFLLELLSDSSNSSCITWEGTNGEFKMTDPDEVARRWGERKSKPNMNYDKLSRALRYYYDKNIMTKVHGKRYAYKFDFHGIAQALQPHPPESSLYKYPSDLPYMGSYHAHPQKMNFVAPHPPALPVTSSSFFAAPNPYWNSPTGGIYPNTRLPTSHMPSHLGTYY
# Outline: as §1
# [5] = target: ELF1 (Homo sapiens, UniProt P32519 1-619); conditions: protein: recombinant; tags: N-terminal GST; dsDNA, one strand shown
# Outline: as §1
# [6] = target: T5, EHF (Homo sapiens, UniProt Q9NZC4 1-300); conditions: protein: recombinant; tags: N-terminal GST; dsDNA, one strand shown
# T5 sequence: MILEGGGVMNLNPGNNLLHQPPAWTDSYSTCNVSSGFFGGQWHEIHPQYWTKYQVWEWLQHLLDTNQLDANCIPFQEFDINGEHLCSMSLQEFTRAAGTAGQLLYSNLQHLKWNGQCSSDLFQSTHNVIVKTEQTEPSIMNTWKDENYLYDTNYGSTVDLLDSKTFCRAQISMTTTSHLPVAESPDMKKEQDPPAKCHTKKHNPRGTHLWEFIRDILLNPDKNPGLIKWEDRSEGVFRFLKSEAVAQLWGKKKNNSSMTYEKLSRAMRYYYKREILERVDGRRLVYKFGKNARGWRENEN
# Outline: as §1
# [7] = target: SPI1 (Homo sapiens, UniProt P17947 1-270); conditions: protein: recombinant; tags: N-terminal GST; dsDNA, one strand shown
# Outline: as §1
# [8] = target: SPIB (Homo sapiens, UniProt Q01892 1-262); conditions: protein: recombinant; tags: N-terminal GST; dsDNA, one strand shown
# Outline: as §1
# [9] = target: T6, ELK3 (Homo sapiens, UniProt P41970 1-407); conditions: protein: recombinant; tags: N-terminal GST; dsDNA, one strand shown
# T6 sequence: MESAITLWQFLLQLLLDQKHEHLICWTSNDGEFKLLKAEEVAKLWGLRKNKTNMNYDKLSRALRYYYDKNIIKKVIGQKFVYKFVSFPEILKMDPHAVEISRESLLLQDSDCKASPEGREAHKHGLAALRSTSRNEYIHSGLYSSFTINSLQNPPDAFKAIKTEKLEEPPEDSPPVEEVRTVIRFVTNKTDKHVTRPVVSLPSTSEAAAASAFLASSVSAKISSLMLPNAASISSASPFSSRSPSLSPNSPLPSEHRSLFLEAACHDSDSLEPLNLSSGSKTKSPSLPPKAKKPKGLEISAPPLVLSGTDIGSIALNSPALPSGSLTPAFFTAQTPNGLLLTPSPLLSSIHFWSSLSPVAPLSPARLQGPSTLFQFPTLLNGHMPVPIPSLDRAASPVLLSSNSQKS
# Outline: as §1
# [10] = target: T7, FEV (Homo sapiens, UniProt Q99581 1-238); conditions: protein: recombinant; tags: N-terminal GST; dsDNA, one strand shown
# T7 sequence: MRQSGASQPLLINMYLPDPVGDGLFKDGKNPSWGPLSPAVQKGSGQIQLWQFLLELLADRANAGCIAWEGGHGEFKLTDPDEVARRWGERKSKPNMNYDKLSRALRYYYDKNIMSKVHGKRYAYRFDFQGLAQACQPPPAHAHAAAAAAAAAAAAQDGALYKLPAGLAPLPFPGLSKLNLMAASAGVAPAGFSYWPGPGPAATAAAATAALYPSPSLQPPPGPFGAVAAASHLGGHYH
# Outline: as §1
# [11] = target: ETV5 (Homo sapiens, UniProt P41161 1-510); conditions: protein: recombinant; tags: N-terminal GST; dsDNA, one strand shown
# Outline: as §1
# [12] = target: HSF1 (Homo sapiens, UniProt Q00613 1-529); conditions: protein: recombinant; tags: N-terminal GST; chain copies: 3; dsDNA, one strand shown
# Outline: as §1
# [13] = target: T8, SPIC (Homo sapiens, UniProt Q8N5J4 1-248); conditions: protein: recombinant; tags: N-terminal GST; dsDNA, one strand shown
# T8 sequence: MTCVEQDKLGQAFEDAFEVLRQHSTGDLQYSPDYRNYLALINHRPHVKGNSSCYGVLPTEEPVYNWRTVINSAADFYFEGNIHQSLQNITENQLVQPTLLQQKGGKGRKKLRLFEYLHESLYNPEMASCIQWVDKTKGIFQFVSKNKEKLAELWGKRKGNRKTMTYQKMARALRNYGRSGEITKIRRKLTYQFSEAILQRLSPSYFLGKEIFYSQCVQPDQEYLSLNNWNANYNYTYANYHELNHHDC
# Outline: as §1
# [14] = target: ELF4 (Homo sapiens, UniProt Q99607 1-663); conditions: protein: recombinant; tags: N-terminal GST; dsDNA, one strand shown
# Outline: as §1
# [15] = target: T9, ELK4 (Homo sapiens, UniProt P28324-2 1-405); conditions: protein: recombinant; tags: N-terminal GST; dsDNA, one strand shown
# T9 sequence: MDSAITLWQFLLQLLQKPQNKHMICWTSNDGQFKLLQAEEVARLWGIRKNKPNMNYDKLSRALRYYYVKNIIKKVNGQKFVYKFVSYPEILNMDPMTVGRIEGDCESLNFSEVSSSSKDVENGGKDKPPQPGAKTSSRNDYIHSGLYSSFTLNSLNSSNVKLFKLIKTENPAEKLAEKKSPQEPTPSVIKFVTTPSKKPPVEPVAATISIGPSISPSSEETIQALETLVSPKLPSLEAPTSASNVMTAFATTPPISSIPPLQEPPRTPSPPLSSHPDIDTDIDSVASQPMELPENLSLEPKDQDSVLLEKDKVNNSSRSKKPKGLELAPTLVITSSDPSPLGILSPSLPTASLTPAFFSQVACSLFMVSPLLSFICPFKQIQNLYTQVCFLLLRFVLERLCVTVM
# Outline: as §1
# [16] = target: T10, ETV2 (Homo sapiens, UniProt O00321 1-342); conditions: protein: recombinant; tags: N-terminal GST; dsDNA, one strand shown
# T10 sequence: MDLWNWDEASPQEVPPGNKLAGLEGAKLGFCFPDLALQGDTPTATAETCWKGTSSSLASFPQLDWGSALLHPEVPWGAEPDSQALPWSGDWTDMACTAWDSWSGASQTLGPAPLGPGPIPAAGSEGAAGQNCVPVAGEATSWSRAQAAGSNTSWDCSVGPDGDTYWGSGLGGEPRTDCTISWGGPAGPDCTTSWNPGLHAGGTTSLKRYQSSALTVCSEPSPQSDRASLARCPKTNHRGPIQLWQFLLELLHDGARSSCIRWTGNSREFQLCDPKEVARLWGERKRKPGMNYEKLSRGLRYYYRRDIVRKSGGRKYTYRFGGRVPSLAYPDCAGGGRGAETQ
# Outline: as §1
# [17] = target: T11, ELF3 (Homo sapiens, UniProt P78545 1-371); conditions: protein: recombinant; tags: N-terminal GST; dsDNA, one strand shown
# T11 sequence: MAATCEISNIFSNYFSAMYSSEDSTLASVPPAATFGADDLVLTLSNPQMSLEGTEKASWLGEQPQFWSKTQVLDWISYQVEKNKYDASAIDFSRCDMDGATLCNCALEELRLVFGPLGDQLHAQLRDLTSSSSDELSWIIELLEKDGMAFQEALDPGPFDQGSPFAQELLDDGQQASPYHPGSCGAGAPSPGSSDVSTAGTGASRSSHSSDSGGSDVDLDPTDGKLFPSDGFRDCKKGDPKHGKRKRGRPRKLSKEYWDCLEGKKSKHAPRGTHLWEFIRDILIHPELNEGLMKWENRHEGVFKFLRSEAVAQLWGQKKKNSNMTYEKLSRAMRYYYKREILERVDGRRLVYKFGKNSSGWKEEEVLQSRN
# Outline: as §1
# [18] = target: CRX (Homo sapiens, UniProt O43186 1-299); conditions: protein: recombinant; tags: N-terminal GST; dsDNA, one strand shown
# Outline: as §1
# [19] = target: ETV1 (Homo sapiens, UniProt P50549 1-477); conditions: protein: recombinant; tags: N-terminal GST; dsDNA, one strand shown
# Outline: as §1
# SPIB, sequence (Q01892 whole entry): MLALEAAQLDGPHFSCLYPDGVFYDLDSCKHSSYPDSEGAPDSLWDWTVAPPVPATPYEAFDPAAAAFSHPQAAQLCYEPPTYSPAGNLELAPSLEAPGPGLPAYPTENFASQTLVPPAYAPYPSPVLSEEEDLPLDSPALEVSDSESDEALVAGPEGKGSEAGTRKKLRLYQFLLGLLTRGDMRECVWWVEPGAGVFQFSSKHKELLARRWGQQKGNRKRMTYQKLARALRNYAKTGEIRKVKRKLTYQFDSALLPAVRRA
# HSF1, sequence (Q00613 whole entry): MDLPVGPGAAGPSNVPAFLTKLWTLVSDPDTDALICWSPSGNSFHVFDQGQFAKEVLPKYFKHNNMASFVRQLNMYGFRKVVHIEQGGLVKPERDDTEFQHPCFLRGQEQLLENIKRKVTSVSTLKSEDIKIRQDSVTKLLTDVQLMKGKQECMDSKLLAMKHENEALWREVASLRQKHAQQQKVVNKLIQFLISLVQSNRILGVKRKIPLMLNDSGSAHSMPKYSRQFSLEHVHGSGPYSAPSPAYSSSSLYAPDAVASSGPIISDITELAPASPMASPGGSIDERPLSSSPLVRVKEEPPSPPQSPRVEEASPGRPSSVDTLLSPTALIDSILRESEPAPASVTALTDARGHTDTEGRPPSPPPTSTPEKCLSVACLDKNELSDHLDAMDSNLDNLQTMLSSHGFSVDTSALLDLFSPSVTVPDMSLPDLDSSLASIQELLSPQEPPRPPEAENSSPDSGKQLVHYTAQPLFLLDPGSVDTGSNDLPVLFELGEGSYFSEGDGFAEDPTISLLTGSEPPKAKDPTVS
# ETV5, sequence (P41161 whole entry): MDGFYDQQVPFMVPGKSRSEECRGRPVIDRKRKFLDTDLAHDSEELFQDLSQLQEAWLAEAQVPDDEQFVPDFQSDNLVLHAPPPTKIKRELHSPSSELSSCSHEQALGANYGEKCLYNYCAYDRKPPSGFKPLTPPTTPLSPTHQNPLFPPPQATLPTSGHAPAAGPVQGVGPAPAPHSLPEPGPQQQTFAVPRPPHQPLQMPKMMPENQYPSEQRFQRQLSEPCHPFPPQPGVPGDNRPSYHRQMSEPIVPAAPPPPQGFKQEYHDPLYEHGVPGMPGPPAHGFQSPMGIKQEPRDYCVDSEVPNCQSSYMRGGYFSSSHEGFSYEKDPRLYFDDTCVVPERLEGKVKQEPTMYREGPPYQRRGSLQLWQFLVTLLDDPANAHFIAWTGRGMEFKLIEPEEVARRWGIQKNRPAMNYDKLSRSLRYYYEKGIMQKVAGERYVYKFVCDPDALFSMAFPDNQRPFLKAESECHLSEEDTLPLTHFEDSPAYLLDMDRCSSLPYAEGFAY
# ETV1, sequence (P50549 whole entry): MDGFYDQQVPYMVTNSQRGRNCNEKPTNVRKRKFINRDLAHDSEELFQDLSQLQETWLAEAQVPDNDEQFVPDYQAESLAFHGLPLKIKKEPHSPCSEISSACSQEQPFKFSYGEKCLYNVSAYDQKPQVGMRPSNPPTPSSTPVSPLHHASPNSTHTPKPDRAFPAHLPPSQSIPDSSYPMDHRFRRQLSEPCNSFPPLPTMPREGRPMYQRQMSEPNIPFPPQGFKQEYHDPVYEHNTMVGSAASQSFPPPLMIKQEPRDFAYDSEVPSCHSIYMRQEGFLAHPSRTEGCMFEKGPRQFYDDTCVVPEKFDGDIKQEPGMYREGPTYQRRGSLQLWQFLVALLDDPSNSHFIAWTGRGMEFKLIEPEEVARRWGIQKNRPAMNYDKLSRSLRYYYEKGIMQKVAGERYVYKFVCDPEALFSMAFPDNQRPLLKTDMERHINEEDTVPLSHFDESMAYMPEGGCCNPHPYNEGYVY
# CRX, sequence (O43186 whole entry): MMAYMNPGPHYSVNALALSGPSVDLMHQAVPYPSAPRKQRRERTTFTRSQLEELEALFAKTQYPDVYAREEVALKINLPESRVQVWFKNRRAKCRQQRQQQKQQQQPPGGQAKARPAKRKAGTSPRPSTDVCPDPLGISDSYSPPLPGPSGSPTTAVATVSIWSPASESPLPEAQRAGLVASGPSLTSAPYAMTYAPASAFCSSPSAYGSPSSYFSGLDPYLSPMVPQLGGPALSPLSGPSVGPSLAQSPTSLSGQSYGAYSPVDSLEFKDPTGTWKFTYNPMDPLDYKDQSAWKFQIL
# ELF4, sequence (Q99607 whole entry): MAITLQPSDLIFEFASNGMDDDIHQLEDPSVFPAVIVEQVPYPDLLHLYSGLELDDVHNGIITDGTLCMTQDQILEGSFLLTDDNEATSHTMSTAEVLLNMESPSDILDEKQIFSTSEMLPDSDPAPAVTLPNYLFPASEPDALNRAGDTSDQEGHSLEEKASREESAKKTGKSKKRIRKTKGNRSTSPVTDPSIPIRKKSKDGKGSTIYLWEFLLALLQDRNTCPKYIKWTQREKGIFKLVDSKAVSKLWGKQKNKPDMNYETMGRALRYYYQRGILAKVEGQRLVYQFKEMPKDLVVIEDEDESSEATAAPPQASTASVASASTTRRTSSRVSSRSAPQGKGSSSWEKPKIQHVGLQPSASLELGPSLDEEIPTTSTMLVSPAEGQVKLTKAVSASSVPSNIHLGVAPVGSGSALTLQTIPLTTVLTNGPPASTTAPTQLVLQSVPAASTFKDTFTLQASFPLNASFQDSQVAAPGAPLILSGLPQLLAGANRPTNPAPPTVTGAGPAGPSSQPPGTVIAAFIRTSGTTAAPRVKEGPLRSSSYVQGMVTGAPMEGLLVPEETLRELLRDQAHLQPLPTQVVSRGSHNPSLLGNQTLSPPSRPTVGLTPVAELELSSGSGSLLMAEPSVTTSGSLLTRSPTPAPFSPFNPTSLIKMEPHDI
# ELF1, sequence (P32519 whole entry): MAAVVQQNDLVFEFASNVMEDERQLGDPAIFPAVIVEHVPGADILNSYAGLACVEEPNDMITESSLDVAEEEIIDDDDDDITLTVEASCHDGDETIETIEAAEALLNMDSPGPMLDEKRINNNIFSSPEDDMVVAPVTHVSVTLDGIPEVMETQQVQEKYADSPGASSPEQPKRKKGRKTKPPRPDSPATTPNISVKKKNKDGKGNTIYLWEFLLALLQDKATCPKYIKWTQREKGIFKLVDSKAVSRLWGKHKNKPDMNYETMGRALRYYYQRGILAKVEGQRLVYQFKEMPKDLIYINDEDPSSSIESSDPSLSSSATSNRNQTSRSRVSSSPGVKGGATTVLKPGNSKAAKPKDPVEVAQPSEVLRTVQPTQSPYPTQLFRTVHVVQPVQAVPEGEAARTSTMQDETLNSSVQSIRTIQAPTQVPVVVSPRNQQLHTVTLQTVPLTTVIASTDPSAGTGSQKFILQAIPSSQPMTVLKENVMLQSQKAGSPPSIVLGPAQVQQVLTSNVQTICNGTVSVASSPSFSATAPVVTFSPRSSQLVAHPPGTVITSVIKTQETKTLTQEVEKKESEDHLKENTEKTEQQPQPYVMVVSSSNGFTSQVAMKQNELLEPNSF
sequence,measurement,setting,value
AATATC,binding signal,[1],"1.53 fold enrichment (6-mer frequency, TF over GST control)"
same,binding signal,[2],"1.55 fold enrichment (6-mer frequency, TF over GST control)"
same,binding signal,[3],"1.66 fold enrichment (6-mer frequency, TF over GST control)"
same,binding signal,[4],"1.66 fold enrichment (6-mer frequency, TF over GST control)"
same,binding signal,[5],"1.55 fold enrichment (6-mer frequency, TF over GST control)"
same,binding signal,[6],"1.44 fold enrichment (6-mer frequency, TF over GST control)"
same,binding signal,[7],"1.51 fold enrichment (6-mer frequency, TF over GST control)"
same,binding signal,[8],"1.52 fold enrichment (6-mer frequency, TF over GST control)"
same,binding signal,[9],"1.49 fold enrichment (6-mer frequency, TF over GST control)"
same,binding signal,[10],"1.56 fold enrichment (6-mer frequency, TF over GST control)"
same,binding signal,[11],"1.53 fold enrichment (6-mer frequency, TF over GST control)"
same,binding signal,[12],"1.49 fold enrichment (6-mer frequency, TF over GST control)"
same,binding signal,[13],"1.49 fold enrichment (6-mer frequency, TF over GST control)"
same,binding signal,[14],"1.44 fold enrichment (6-mer frequency, TF over GST control)"
same,binding signal,[15],"1.48 fold enrichment (6-mer frequency, TF over GST control)"
same,binding signal,[16],"1.73 fold enrichment (6-mer frequency, TF over GST control)"
same,binding signal,[17],"1.55 fold enrichment (6-mer frequency, TF over GST control)"
same,binding signal,[18],"1.55 fold enrichment (6-mer frequency, TF over GST control)"
same,binding signal,[19],"1.56 fold enrichment (6-mer frequency, TF over GST control)"

# Source: publication PMC7862700, “An all-to-all approach to the identification of sequence-specific readers for epigenetic DNA modifications on cytosine”
